Data on 88 molecules can be found in PubChem BioAssay AID1645855 (Buhrlage Lab, Dana-Farber Cancer Institute and Novartis …, 2021).

Screen size: about 47,000 compounds; about 3,100 (6.6%) were called active. The list comes from a sample in which actives are over-represented; it also holds similar structures and randomly drawn compounds. A number with no mark means an inactive call. Rule as the data show it: active = inhibition above about 30%; inactive = the rest.

Sequence of Ubiquitin carboxyl-terminal hydrolase 17-like protein 5 (Homo sapiens) (A8MUK1 whole entry, looked up): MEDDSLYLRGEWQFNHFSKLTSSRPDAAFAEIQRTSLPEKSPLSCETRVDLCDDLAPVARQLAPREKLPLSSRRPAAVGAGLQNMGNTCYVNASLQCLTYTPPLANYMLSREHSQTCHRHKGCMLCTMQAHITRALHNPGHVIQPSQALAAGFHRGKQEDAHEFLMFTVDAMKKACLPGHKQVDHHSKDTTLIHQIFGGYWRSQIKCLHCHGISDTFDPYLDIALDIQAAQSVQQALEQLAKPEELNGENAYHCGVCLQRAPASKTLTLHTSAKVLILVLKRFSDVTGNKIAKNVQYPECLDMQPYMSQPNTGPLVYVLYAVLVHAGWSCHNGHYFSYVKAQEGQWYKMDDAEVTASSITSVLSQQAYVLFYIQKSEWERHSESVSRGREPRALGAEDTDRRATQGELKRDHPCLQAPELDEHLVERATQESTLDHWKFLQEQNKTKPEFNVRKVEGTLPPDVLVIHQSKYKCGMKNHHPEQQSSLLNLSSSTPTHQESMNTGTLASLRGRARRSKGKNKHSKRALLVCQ

This test has as its target Ubiquitin carboxyl-terminal hydrolase 17-like protein 5 (Homo sapiens) (UniProt A8MUK1). Description: blocks human USP17 ubiquitin-rhodamine cleavage (AID 1645855). To be noted: purified USP17, Ub-rhodamine cleavage fluorescence, 3 h; at 50 µM; active compounds read high.
For the molecule `CN1CC(c2ncn[nH]2)c2cc(C(=O)NCc3cccc(F)c3)ccc21` (stereo not drawn), the inhibition is 8.47%. For `Cc1nc(SCc2ccc([N+](=O)[O-])cc2)c2oc3ccccc3c2n1`, the inhibition is 12.4%.

For the molecule `CCOc1ccccc1NC(=O)Cc1cccs1`, the inhibition was 43.3% (active). With `CCSc1nc(-c2ccccc2)nc2sc3c(c12)CC(C)(C)OC3`, the inhibition was -11.1%. As for `Cc1ccc(CN2C(=O)CS(=O)(=O)C(C)C2=O)cc1` (stereo not drawn), the inhibition was 0.155%.

In the case of `CC(NC(=O)c1ccc2c(c1)OCCO2)c1ccc2c(c1)OCCCO2` (stereo not drawn), the inhibition is -21.9%. `CN(C(=O)c1ccc(S(=O)(=O)N2CCOCC2)cc1)c1nnc(C23CC4CC(CC(C4)C2)C3)s1`: the inhibition was 5.76%. Take `Cn1c(=O)c2c(ncn2CC(=O)OCc2cccc([N+](=O)[O-])c2)n(C)c1=O`: the inhibition was -12.3%. Turning to `O=C(Cc1ccccc1)Nc1ccc(-c2nc3cnccc3o2)c(O)c1`, the inhibition was 63.3% (active). Regarding `COc1ccc(CC(=O)Nc2ccc3c(c2)CN(C(=O)c2ccco2)CC3)cc1`, the inhibition was 46.1% (active). Take `CC(=O)Nc1nsc(N2CCC(C(=O)NCc3cccc(C)c3)CC2)n1`: the inhibition is -1.72%. As to `Cc1ccc(CS(=O)(=O)c2cn(CC(=O)N3CCCCC3)c3ccccc23)cc1`, the inhibition was -20.5%. Regarding `COc1ccc(-c2cc(C(F)F)n3ncc(C(=O)N(C)Cc4c(C)nn(C)c4C)c3n2)cc1`, the inhibition was -8.87%. `Cc1ccc(S(=O)(=O)CC(=O)Nc2sc(C)c(C)c2C(N)=O)cc1`: the inhibition is -27.2%.

Regarding `Cc1ccc2nc(CCC(=O)NCc3ccc(F)cc3F)n(C)c(=O)c2c1`, the inhibition is 10.9%. In the case of `C=CCn1c(N2CCC(C(=O)NCC(C)O)CC2)nc2ccccc21` (stereo not drawn), the inhibition was 9.39%. Take `N#Cc1ccc(NC(=O)Nc2cccn(Cc3ccccc3F)c2=O)cc1`: the inhibition is 93.3% (active). Regarding `O=C1Nc2ccccc2C1c1c(-c2ccccc2Cl)[nH]c2[nH]c(=O)[nH]c(=O)c12` (stereo not drawn), the inhibition is 8.48%. Regarding `Cc1nc2cc(C(=O)NCc3ccccn3)ccc2n1-c1cccc(F)c1`, the inhibition is 0.0347%. Take `Cc1cccc(NC(=O)c2csc(-c3cn(C)c4ncccc34)n2)c1`: the inhibition was 2.63%.

Regarding `COc1ccc2nc3c(cc2c1)CN(Cc1ccccc1)C(=O)O3`, the inhibition is 18.5%. On to `COc1ccc(-c2cc(C(=O)Nc3sccc3C(N)=O)c3ccccc3n2)cc1`, for which the inhibition was -139%. `CCC(C)Cc1ccc2c(c1O)C(=O)OC(CC(\C=C/C=C\C=C\c1coc(CC(O)C(C)C(O)CC)n1)OC)C2` (stereo not drawn): the inhibition was 14.5%. In the case of `Cc1ccc(Nc2nc(O)c(CC(=O)Nc3ccc(C(C)C)cc3)s2)cc1C`, the inhibition was 6.68%. In the case of `Cc1nccc(C2CN(C(=O)CCc3c[nH]c4ccccc34)CCO2)n1` (stereo not drawn), the inhibition was -0.542%. As to `O=C(CCc1nnc2ccc(N3CCCCC3)nn12)NCCC1=CCCCC1`, the inhibition is 1.2%. The same measure for `O=C(NCCc1ccccc1)c1ccc2c(=O)n(Cc3ccco3)c(=O)n(Cc3cccc([N+](=O)[O-])c3)c2c1`: 53.8% (active).

As to `O=C(CCc1nc2sc3c(c2c(=O)[nH]1)CCCC3)Nc1ccc(F)cc1`, the inhibition is 2.56%.

Regarding `COc1cccc(N2CCN(C(=O)CCC3=NS(=O)(=O)c4ccc(C)cc4N3)CC2)c1`, the inhibition is -26.5%. In the case of `CC(=O)c1cccc(NC(=O)c2cccc(-c3nc(-c4ccccc4)no3)c2)c1`, the inhibition was 1.73%. Turning to `COC(=O)c1ccc(NC(=O)CSc2nnc(C(C)Oc3ccccc3)n2C)cc1` (stereo not drawn), the inhibition was 5.22%.

With `CC(=O)N1c2ncnn2C(c2ccc(Cl)cc2)CC1c1ccc(Cl)cc1` (stereo not drawn), the inhibition was -2.75%. As for `CC(C)c1ccc(OCC(=O)NCc2nnnn2-c2ccc(Cl)cc2)cc1`, the inhibition is 11.8%. The same measure for `c1ccc(-c2ccc(NCc3ccc4c(c3)OCO4)nn2)cc1`: 71.6% (active); for `CCOC(=O)c1c(NC(=O)CNc2cc(C)ccc2C)sc(Cc2ccc3c(c2)OCO3)c1C`: 5.67%; for `CCC1(c2ccccc2)NC(=O)N(CC(=O)Nc2ccc(C)c([N+](=O)[O-])c2)C1=O` (stereo not drawn): -6.64%. As to `NC(=O)c1ccccc1NC(=O)C1CN(c2nc3c(F)cccc3s2)C1`, the inhibition was 31% (active).

`Cc1ccc2c(c1)C(=O)NCC1(CCN(C(=O)c3cscn3)CC1)O2`: the inhibition was 0.0795%. Consider `CCc1nc(SCC(=O)Nc2cccc3ccccc23)c2oc3ccccc3c2n1`, for which the inhibition is 30.1% (active). On to `Cc1nn(C)c(C)c1CN(C(=O)Cn1cc(C(C)C)nn1)C1CC1`, for which the inhibition was -1.87%.

Turning to `CC1(C)Cc2cccc(OCC(=O)NCC(F)(F)F)c2O1`, the inhibition is 4.4%. Take `CSc1cccc(NC(=O)CCc2ccc3nc[nH]c3c2)c1`: the inhibition is -17.1%. Turning to `Cn1c(CCNC(=O)c2ccc(C(C)(C)C)cc2)nc2cccnc21`, the inhibition is -167%. `Cc1ccccc1CNC(=O)C1CCN(c2cnc3nccnc3c2)CC1`: the inhibition is -13%. For the molecule `Cn1ccnc1CN1C(=O)CO[C@H]2CN(Cc3ccc4c(c3)OCO4)C[C@H]21`, the inhibition was 4.69%. In the case of `COc1cccc(NC(=O)c2ccc3c(c2)N(S(C)(=O)=O)CC3)c1`, the inhibition was 30.4% (active). Turning to `O=C(Cn1cnc2ccccc21)N1CCCc2ccccc21`, the inhibition was -1.89%. As for `O=C(COc1cccc2ccc(N3CCC(Cc4ccccc4)CC3)nc12)Nc1cccc(F)c1`, the inhibition is 46.2% (active). The same measure for `CCc1nc2ccc(C(=O)Nc3nc(-c4ccc5c(c4)CCN5C(=O)c4ccc(C)cc4)c(C)s3)cc2nc1CC`: -24.7%; for `COc1ccc2[nH]cc(CCNC(=O)Cc3csc(-c4cc(OC)c(OC)c(OC)c4)n3)c2c1`: 8.14%; for `O=C(NCCc1ccc(F)cc1)N1CC[C@@H]2CN(Cc3ccncc3)S(=O)(=O)[C@@H]2CC1`: -15.9%. Turning to `Cc1cc(Nc2ccc(C(=O)NCC(C)C)cc2)n2nc(-c3cccnc3)nc2n1`, the inhibition is -7.54%. Regarding `Cn1nc(C(=O)NCCN2CCOCC2)c2c1-c1ccccc1CC2`, the inhibition was 2.07%. For the molecule `COCCNC(=O)C1c2ccccc2C(=O)N(C2CCCC2)C12CCCCC2` (stereo not drawn), the inhibition is -1.76%. On to `Cc1ccn2c(NCCc3ccccc3)c(-c3ccc(O)cc3)nc2c1`, for which the inhibition is 20.5%. Take `Cc1ccccc1CS(=O)(=O)Cc1ccc(C(=O)Nc2noc3ccccc23)o1`: the inhibition was 48.3% (active). The same measure for `COc1ccc(CCNC(=O)c2ccc3ccccc3c2)cc1OC`: -2.29%; for `Cc1ccc2[nH]cc(C(C(=O)O)N3CCN(c4ccc(C(F)(F)F)cn4)CC3)c2c1` (stereo not drawn): -4.78%. On to `CCCCn1c(=O)[nH]c2c(c1=O)CCC2`, for which the inhibition was 4.26%. Take `O=C(Cc1ccc(F)cc1)Nc1ccccc1Cc1ccccc1`: the inhibition was 27.4%.

Consider `O=C(CN1C(=O)c2cccnc2Sc2ccccc21)Nc1ccc(F)cc1F`, for which the inhibition is -19.9%. Turning to `COc1cccc(NC(=O)COC(=O)c2ccc(OC)c(S(=O)(=O)Nc3cc(Cl)c(OC)cc3OC)c2)c1`, the inhibition is 3.55%. With `O=C(CCc1nnc2n(CCc3ccccc3)c(=O)c3ccccc3n12)NCCN1CCCC1`, the inhibition was 13.7%. Regarding `COC(=O)c1ccc(C(=O)NCC2(O)CCc3ccccc32)cc1` (stereo not drawn), the inhibition is -0.0822%. `Cc1cc(C)c2nc3c(cc2c1)CN(Cc1ccco1)C(=O)O3`: the inhibition was 51.9% (active). The same measure for `CN1CC(c2ncn[nH]2)c2cc(C(=O)NCc3ccccc3)ccc21` (stereo not drawn): -5%; for `Cn1cc(CN2CCC3(CC2)Nc2cc(Cl)ccc2C2=NCCN23)cn1`: -4.3%; for `C[C@]12C(=O)N(c3cccc(C(=O)NCCN4CCOCC4)c3)C(=O)N1CCc1c2[nH]c2ccccc12`: -24.6%. As for `Cc1noc2nc(C3CC3)cc(C(=O)Nc3nc4ccccc4s3)c12`, the inhibition was -4.21%. As for `CSc1nccc(-c2ccc(F)cc2)c1C#N`, the inhibition is 82.5% (active). `CCC(=O)Nc1nc2cc(NC(=O)c3ccc(OC)cc3)ccc2s1`: the inhibition is 30.9% (active).

Regarding `CC1COc2ccccc2N1C(=O)c1ccc(F)cc1` (stereo not drawn), the inhibition was 0.747%. Consider `CCOC(=O)C1(Cc2cc(-c3ccccc3F)no2)CCN(CC)CC1`, for which the inhibition is -12.6%. Turning to `CCN1CCN(c2cc(C)c3cc(NC(=O)c4cccnc4)ccc3n2)CC1`, the inhibition is -9.13%.

Consider `COc1ccc(NS(=O)(=O)c2cc(NC(=O)COc3ccccc3F)ccc2OC)cc1`, for which the inhibition was 6.42%. As to `COc1ccc(C(=O)O)cc1S(=O)(=O)Nc1ccc(-c2ccccc2)cc1`, the inhibition was -9.74%. Turning to `COc1cccc(N2CCN(C(=O)C3CCN(c4ncnc5onc(C)c45)CC3)CC2)c1`, the inhibition was -20.4%. Consider `CCc1nnc(NC(=O)c2cc(-c3ccc(C)c(C)c3O)n[nH]2)s1`, for which the inhibition was 16.7%. Consider `CC(=O)Nc1ccc(-n2cnc(C(=O)NCc3ccc(C)cc3)c2)nc1`, for which the inhibition is 64.2% (active).

Regarding `CC(C)Cc1cc(-c2nn3c(-c4ccccc4Cl)nnc3s2)n[nH]1`, the inhibition was 42.6% (active). For the molecule `COc1ccccc1NC(=O)c1cccc(S(=O)(=O)N2CCc3ccccc32)c1`, the inhibition is -7.94%. As to `COc1cc(OC)cc(C(=O)Nc2cccc(CCc3nc4ccc(C)cc4[nH]3)c2)c1`, the inhibition is 30.4% (active). With `CN1CCN(c2ncc3c(=O)n(Cc4ccccn4)ccc3n2)CC1`, the inhibition was 11.4%.

`CN1[C@@H](CCC(=O)N2CCN(c3ccccc3)CC2)CNC(=O)[C@H]2NCC[C@H]21`: the inhibition was 7.19%. On to `O=C(CSc1cn[nH]n1)Nc1ccc(F)c(Cl)c1`, for which the inhibition is 0.831%.

Turning to `Cc1ccc(-c2nnc(CCC(=O)O)o2)cc1`, the inhibition was -26.7%. `CCN(CC)S(=O)(=O)c1cc(C(=O)Nc2ccc(-c3cn4ccsc4n3)cc2)ccc1Cl`: the inhibition is 16.3%. On to `O=C(C1CCCN(S(=O)(=O)N2CCOCC2)C1)N1CCN(Cc2ccccc2)CC1` (stereo not drawn), for which the inhibition was -0.311%.
